PTHR1 ag: agonists of human PTHR1 parathyroid hormone receptor; Q03431; Potency, µM (top dose mostly 115 µM), most hits filed as activators; AID 743266; actives 0.075% (n = 410,000); HEK293 GP2 PTHR1 cells, GloSensor cAMP luminescence, 1 h; also: nearly all actives have a fitted effect of over 55% in size
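HEK-293-derived GP2 cells expressing PTHR1 and a GloSensor cAMP reporter, 3,000/well, plated overnight, given luciferin plus IBMX (each 0.5 mM as added) for 1 h at 37 °C, then compound for 1 h at 37 °C. Luminescence was read after 15 min at room temperature.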
GRP78 ERSR act: induces the endoplasmic reticulum stress response in human glioma cells. U87-MG GRP78 promoter luciferase reporter, 16 h. Potency, µM, usual class: activators. actives 0.02% (n = 420,000); also: series mostly up to about 76 µM; nearly all actives have a fitted effect of over 35% in size
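ERSR induction read as luciferase luminescence (Bright-Glo, 10 min at room temperature) in stably transfected human U87-MG glioma cells exposed to compounds for 16 h, using GRP78 as sensor.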
RXFP1 antag: blocks the human relaxin receptor RXFP1; Q9HBX9; HEK293-RXFP1, relaxin-stimulated cAMP HTRF, 30 min; hits give low values; activity change, negative = inhibition, % at 57.5 µM; actives 0.59% (n = 350,000);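 active = activity change of -60% or lower, but not beyond a set lower limit; inconclusive = change between -60% and -40%, or beyond the set limit; inactive = change above -40%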
KCNH2 3.1 block: KCNH2 3.1 (human) potassium channel inhibition; AID 720553; actives 0.95% (n = 340,000); U2OS KCNH2 3.1, thallium flux FluxOr; hits give low values; activity change, % (tested at about 1.8 µM);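 active = maximum activity change below -70%; inconclusive = maximum activity change from -70% to -50%; inactive = maximum activity change above -50%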;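 also: thallium influx rate constant from kinetic fluorescence after stimulation buffer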
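Steps: virus added to U2OS suspension (4 h, RT, dark); medium with 10% FBS added, cells plated, 37 C overnight; FluxOr/Red40 loading buffer 45 min RT; stimulation buffer, 2 min kinetic read; rate constant normalized.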
RXFP1 agonist: RXFP1 (human) receptor agonism; AID 2676; HEK293T-RXFP1 cAMP TR-FRET, 30 min; response scale: percent of porcine relaxin response, buffer zero; actives 0.3% (n = 370,000); Q9HBX9; Potency, µM (titrated, usually from 57.5 µM), actives largely listed as activators; also: nearly all actives have a fitted effect of over 60% in size
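HEK293 cells stably expressing RXFP1, treated 30 min at 37C with compounds plus PDE4 inhibitor Ro 20174; cAMP measured by HTRF TR-FRET. Normalized to buffer and 29 nM porcine relaxin; EC50 by Hill fit.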
KCNH2 WT inh: inhibitors of human wildtype KCNH2 potassium channel. activity change, % at 1.84 µM. Q12809. actives 0.37% (n = 340,000). U2OS, BacMam KCNH2, thallium flux FluxOr; hits give low values. AID 720551;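 active = maximum activity change below -70%; inconclusive = maximum activity change between -70% and -50%; inactive = maximum activity change above -50%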
Target sequence (Q12809 whole entry, looked up): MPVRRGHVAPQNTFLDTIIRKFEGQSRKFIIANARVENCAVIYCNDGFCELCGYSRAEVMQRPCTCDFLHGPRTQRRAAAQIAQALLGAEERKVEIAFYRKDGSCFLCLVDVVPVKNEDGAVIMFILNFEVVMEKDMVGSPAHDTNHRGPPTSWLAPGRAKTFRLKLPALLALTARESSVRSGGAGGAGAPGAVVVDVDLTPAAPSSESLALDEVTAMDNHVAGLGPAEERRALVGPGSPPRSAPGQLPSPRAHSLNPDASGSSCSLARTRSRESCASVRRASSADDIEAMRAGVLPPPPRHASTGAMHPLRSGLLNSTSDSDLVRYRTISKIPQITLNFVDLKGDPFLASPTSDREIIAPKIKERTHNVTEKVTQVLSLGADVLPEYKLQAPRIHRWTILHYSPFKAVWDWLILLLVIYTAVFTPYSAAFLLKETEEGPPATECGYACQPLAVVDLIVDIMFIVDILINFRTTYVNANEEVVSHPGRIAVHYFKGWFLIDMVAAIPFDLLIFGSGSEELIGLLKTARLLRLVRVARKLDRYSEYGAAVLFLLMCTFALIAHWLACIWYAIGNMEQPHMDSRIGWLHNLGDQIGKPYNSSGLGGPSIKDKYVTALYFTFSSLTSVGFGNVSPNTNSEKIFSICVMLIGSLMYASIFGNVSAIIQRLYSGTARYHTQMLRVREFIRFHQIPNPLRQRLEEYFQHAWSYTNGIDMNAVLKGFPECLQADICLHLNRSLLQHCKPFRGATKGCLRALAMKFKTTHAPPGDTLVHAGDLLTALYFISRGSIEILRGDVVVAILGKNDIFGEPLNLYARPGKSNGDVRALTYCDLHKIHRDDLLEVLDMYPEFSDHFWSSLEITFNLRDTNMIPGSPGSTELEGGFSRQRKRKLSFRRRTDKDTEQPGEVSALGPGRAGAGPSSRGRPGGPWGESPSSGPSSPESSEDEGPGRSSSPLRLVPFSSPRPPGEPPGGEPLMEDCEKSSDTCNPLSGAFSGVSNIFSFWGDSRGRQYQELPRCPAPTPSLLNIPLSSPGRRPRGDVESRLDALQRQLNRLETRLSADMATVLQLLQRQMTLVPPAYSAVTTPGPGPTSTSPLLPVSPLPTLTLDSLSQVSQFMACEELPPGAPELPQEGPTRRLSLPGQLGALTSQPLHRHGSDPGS
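U2OS cells were transduced with wild-type KCNH2 virus (2.03 x 10^8 / mL) for 4 h at room temperature, then cultured overnight at 37 C. Thallium flux was read with FluxOr dye. Rate constants were normalized to DMSO controls.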
A number is an active result; i = inactive; ? = inconclusive; nt = not tested or not shown; + = active, no number. A selection: hits, their analogues and other compounds. The true share with any hit is near 1.4%. Unless noted, calls follow the shape of the dose curve; as a rule, active = well fitted curve in the direction sought with a large enough effect; inconclusive = small, poorly fitted or top-dose-only effect, or another doubt; inactive = no such curve, though single readings can be large; an effect the other way counts as inactive or inconclusive.

SMILES	PTHR1 ag	GRP78 ERSR act	RXFP1 antag	KCNH2 3.1 block	RXFP1 agonist	KCNH2 WT inh
CC(C(=O)N(C)Cc1ccccc1)N1CCN(C/C=C/c2ccccc2)CC1 (stereo unspecified)	i	i	i	-95.8	i	i
Cn1c(SCC(N)=O)nnc1C1CCN(S(=O)(=O)c2ccccc2C(F)(F)F)CC1	i	i	i	i	i	i
O=C(CCC1CCCC1)Nc1ccon1	i	i	i	i	i	i
C=CCn1c(SCc2c(C)noc2C)nc2sc3c(c2c1=O)CCCC3	i	i	i	i	i	i
COc1ccccc1CN(C)C(=O)CNC(=O)c1cccc(Cl)c1	i	i	i	i	i	i
O=C(Nc1c(F)cc(F)cc1Br)c1cc(S(=O)(=O)N2CCN(c3ccccn3)CC2)ccc1F	i	i	i	i	i	i
COc1cc(NS(=O)(=O)c2ccc(NC(=S)NC(=O)CC(C)C)cc2)nc(OC)n1	i	i	i	i	i	-118
CCC(C)(C)c1ccc(OCCCC[n+]2ccccc2)c(C(C)(C)CC)c1	i	i	i	i	i	i
Cc1ccc(/C=N/NC(=O)c2cc(-c3cccnc3)nc3ccccc23)cc1	i	i	i	i	i	i
C(#Cc1ccccc1)C[N+]1(CC#Cc2cccc3ccccc23)CCCC1	i	i	i	-80	i	i
CCOC(=O)c1ccccc1NC(=O)COC(=O)CC1CCCCC1	i	i	i	i	i	i
O=C(Cc1cccc(C(F)(F)F)c1)NCC(c1ccco1)N1CCCCC1 (stereo unspecified)	i	i	i	i	i	i
OCC1(CCOc2ccccc2)CCN(CC2=Cc3cc(Cl)ccc3OC2)CC1	i	i	i	-72	i	i
CCn1c(N)[n+](CC(=O)Nc2ccc(SC(F)F)cc2)c2ccccc21	i	i	i	-92	i	i
COc1ccc(CCNC(=O)c2c(C)nn(CC(C)C)c2Cl)cc1OC	i	i	i	i	i	i
Cc1ccc(C)c(OCCC(=O)N2CCN(S(=O)(=O)c3ccc([N+](=O)[O-])cc3)CC2)c1	i	i	i	-139	i	i
Cc1ccc(Nc2nc(-c3c(C)nc4ncccn34)cs2)cc1	i	i	i	i	i	i
CCC(C)c1ccccc1N1CC(C(=O)Nc2ccc(C)c(S(=O)(=O)N3CCOCC3)c2)CC1=O (stereo unspecified)	i	i	i	-73	i	i
CCCc1nc2ccccc2c(=O)n1CCc1ccccc1	i	i	i	i	i	i
Cc1cccc2cc(CN(Cc3nnnn3C3CCCC3)C3CCCCC3)c(=O)[nH]c12	i	i	i	i	nt	i
Cc1ccc(S(=O)(=O)Nc2cccc(C(=O)NC3CCN(Cc4ccccc4)CC3)c2)cc1F	i	i	i	-80	i	i
CC(=O)Nc1ccc(S(=O)(=O)N2CCC(c3nnc(-c4ccc(C)cc4)o3)CC2)cc1	i	i	i	-137	i	i
C=C(C)COc1ccc(-c2[nH]ncc2-c2ccc(OC)cc2)c(O)c1	i	i	-64	i	i	i
O=C(COn1nnc2ccc(S(=O)(=O)N3CCOCC3)cc21)Nc1c(F)c(F)c(F)c(F)c1F	i	i	i	i	i	i
COc1ccc(CCNC(=O)c2csc3c2CCCC3)cc1	i	i	i	i	i	i
SMILES	PTHR1 ag	GRP78 ERSR act	RXFP1 antag	KCNH2 3.1 block	RXFP1 agonist	KCNH2 WT inh
CSc1ccccc1NC(=O)CN(C)CC(=O)NCc1ccccc1	i	i	i	i	i	i
O=C(COC(=O)c1cnc(Cl)c(Cl)c1)Nc1ccc(S(=O)(=O)N2CCCC2)cc1	i	i	i	-96.8	i	i
CCCCN(CC)CCNC(=O)c1cn(-c2ccc(Cl)cc2)c(=O)c2ccccc12	i	i	?	-78	i	?
CN(C)c1ccc(/C=C/c2c([N+](=O)[O-])c(=O)n(C)c(=O)n2C)cc1	i	i	i	i	i	i
O=C(CCCCCn1c(=S)[nH]c2ccccc2c1=O)NCc1ccc2c(c1)OCO2	i	i	-62	i	i	i
COc1ccc(NC(=O)c2ccc3snnc3c2)cc1OC	i	i	nt	nt	i	nt
Cc1ccc(NC(=O)CCN2CCC(Cc3ccccc3)CC2)cc1	i	i	i	-124.2	i	i
Cc1ccn2c(NCc3ccccc3)c(-c3cccs3)nc2c1	i	i	-77.4	i	i	i
Cc1cc(Cn2nc(C(=O)NCc3cccc(C(F)(F)F)c3)cc2-c2ccccc2)on1	i	i	nt	-82.9	i	i
O=C(NC12CC3CC(CC(C3)C1)C2)c1ccccc1	i	i	?	i	i	i
COc1ccc(NC(=O)/C(Cl)=C(/Cl)S(=O)Cc2ccccc2Cl)cn1 (stereo unspecified)	i	i	-118	?	i	i
CCOC(=O)c1ccc(CC(=O)c2ccc(O)cc2O)o1	i	i	i	i	i	i
CN(C)CCNc1nc2sc3c(c2c(=O)n1Cc1ccccc1)CCCCC3	i	i	-92	i	i	i
O=C(Nc1nnc(C2=COCCO2)o1)c1ccc(Cc2ccccc2)cc1	i	i	-65	i	i	i
O=C(Cn1cc(Cl)ccc1=O)c1ccc(Cl)cc1	i	i	i	nt	i	-134
COC(=O)c1ccc(CN2CCC(CO)(CCOc3ccccc3)CC2)cc1	i	i	i	-97	i	i
Cc1ccccc1NCC(=O)N/N=C/c1c(C)c(C(=O)c2ccc(Cl)cc2)n2ccccc12	i	i	i	i	i	i
CCCCNc1nc(Oc2ccc(OCC(N)=O)nn2)nc(N2CCOCC2)n1	i	nt	i	nt	i	nt
CCOC(=O)c1cccc(NC(=O)Cn2c(CC(=O)N3CCCC3)nc3ccccc32)c1	nt	nt	nt	nt	i	nt
COc1cccc(CNC(=O)CCCn2c(=S)[nH]c3cc4c(cc3c2=O)OCO4)c1	i	i	-71	i	i	i
CN(CC(=O)Nc1ccc(Cl)c(Cl)c1)Cc1nnc(-c2ccc(F)cc2)o1	i	i	-63.1	i	i	i
CCN(CC)S(=O)(=O)c1ccc(Cl)c(NC(=O)CSc2cccc[n+]2[O-])c1	i	i	i	i	25.1µM	i
O=C(C[C@H]1C/C=C\C[C@H](NC(=O)OCC2c3ccccc3-c3ccccc32)C(=O)O[C@H](c2ccccc2)CNC1=O)N[C@H](CO)Cc1ccccc1	i	28.2µM	nt	i	nt	i
Cc1ccc(C(=O)NC(=S)Nc2ccc(CN3CCCCC3)cc2)c(C)c1	i	i	i	-72.7	i	i
CN(C)S(=O)(=O)c1ccc(C(=O)NCC(C)(C)CN=C2NS(=O)(=O)c3ccccc32)cc1	i	i	i	i	i	i
CC1CCN(S(=O)(=O)c2ccc3c(c2)c(=O)c(C(=O)N2CCOCC2)cn3C)CC1	i	i	i	-127.1	i	i
